EWS-Fli block – inhibitors of EWS/Fli oncoprotein transcriptional activity. inhibition, % at 12.6 µM. A673 NR0B1-luciferase reporter, viability-normalised. actives 0.67% (n = 350,000);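 active = mean inhibition of at least 50% after viability correction, with every replicate also passing that limit; inconclusive = mean reaches 50% but only one of two replicates passes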;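 also: firefly luciferase signal divided by Alamar Blue viability fluorescence both relative to DMSO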
Wnt bcat act – activates Wnt/beta-catenin signaling in a reporter cell assay; activation, % at 9.35 µM; actives 1.2% (n = 300,000); AID 743398; activator, plate reader; in the data active = activation above about 30%, passing the limit was not always enough; inconclusive = no clear call, values can overlap the other calls;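 also: 0% = neutral control wells and 100% = positive control wells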
MITF TRPM1 HTS – activators of MITF-driven TRPM1 promoter activity in SK-MEL-5 cells; SK-MEL-5 TRPM1-promoter luciferase, 24 h; % of positive control, neutral wells = 0; activation, % at 12.5 µM; actives 0.75% (n = 300,000);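 active = mean activation of at least 80% with every replicate also reaching 80%; inconclusive = mean reaches 80% but some replicate falls short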;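 also: 0% = neutral control wells and 100% = parthenolide positive control wells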
PAX8 reporter – lowers PAX8-driven luciferase in RMG-I cells; RMG-I TPO-luciferase reporter, SteadyGlo, 24 h; actives 1.2% (n = 360,000); inhibition, % at 12.6 µM; AID 652154;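 active = mean replicate inhibition at least 60% with every replicate also reaching 60%; inconclusive = only one of the two criteria is met; inactive = mean below 60% and not all replicates reaching 60%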;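 also: luciferase light reporting Pax8 driven TPO promoter activity; plate controls were median of neutral control wells for no effect and mitoxantrone controls for full effect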
TRPM1 prom inh – MITF TRPM1 promoter inhibition in SK-MEL-5 cells; SK-MEL-5 TRPM1 promoter luciferase, 24 h; inhibition, % at 12.5 µM; actives 0.83% (n = 330,000); AID 488899;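 active = mean inhibition across replicates of 60% or more, whatever share of single replicates reaches that level; inconclusive = some that reach 60%, reason not given; inactive = mean inhibition across replicates below 60%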
esBAF inh – inhibitors of esBAF chromatin remodeling in mouse ES cells | actives 2% (n = 350,000) | Bmi1-luciferase knock-in reporter, 24 h; 100% = twice the neutral-well signal | AID 602393 | reporter increase, % at 12.5 µM; in the data active = activation above about 40%; inconclusive = no clear call, values can overlap the other calls;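 also: 0% = median of the plate's neutral control wells and 100% = double that signal; a rise in the Bmi1 reporter signal indicates esBAF inhibition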
Active calls of the source: *; ? = inconclusive; nt = not tested or not shown. The list is not random: actives were taken first. Their share in the collection is about 4%.

SMILES	EWS-Fli block	Wnt bcat act	MITF TRPM1 HTS	PAX8 reporter	TRPM1 prom inh	esBAF inh
COc1cccc(C(=O)N2CCN(c3ncccn3)CC2)c1	nt	nt	3	nt	-3	-1
C[C@H](CO)N1C[C@H](C)[C@@H](CN(C)Cc2ccc3c(c2)OCO3)Oc2ccc(NC(=O)Cc3ccccc3)cc2CC1=O	2	nt	nt	21	nt	0
COCC#Cc1ccc2c(c1)O[C@@H](CN(C)C(=O)Nc1ccc(OC)cc1)[C@@H](C)CN([C@@H](C)CO)S2(=O)=O	0	nt	nt	nt	nt	8
Cc1ccc(NC(=O)C(c2ccccc2)N2CCN(CC(=O)N3CCOCC3)CC2)cc1 (stereo not drawn)	-44	33*	22	-115	-21	24
CN(C)c1ccc(NC(=O)c2ccc(Cn3cc([N+](=O)[O-])cn3)cc2)cc1	-21	-1	44	-79	-40	57*
CC1CCc2c(C(=O)Nc3nccs3)csc2C1 (stereo not drawn)	nt	21	75	nt	-66	58*
O=C1CC(c2ccc(Cl)cc2)Oc2ccc(Cl)cc21 (stereo not drawn)	-24	-8	29	2	-29	32
N#Cc1ccccc1NC(=O)Nc1cccc(Cl)c1	nt	nt	-12	nt	8	nt
O=C(NC[C@@H]1CC[C@@H]2[C@@H](CN2Cc2cccc(Cl)c2)O1)C1CC1	-9	nt	nt	nt	nt	nt
Cc1cc(C(C)(C)C)cc(C)c1Cn1c2[n+](c3ccc(C(F)(F)F)cc31)CCCCC2	40	-3	-84	90*	84*	nt
COc1cc(C#Cc2c(-c3cncn3C)n(C)c3ccc(-c4cc(OC)c(OC)c(OC)c4)cc23)cc(OC)c1	23	-8	-13	73*	12	4
Cc1nnc(NC(=O)c2cccc(F)c2)s1	nt	nt	6	nt	-4	13
CCCCOC(=O)c1ccc(-c2ccc(/C=N/NC(=S)NCC)o2)cc1	nt	2	-4	nt	6	46*
O=C(Nc1ccc(F)c(Cl)c1)c1csc([C@@H]2C[C@H](O)[C@@H](CO)O2)n1	-4	-2	nt	-57	nt	43*
COc1ccc(C(=O)Nc2cccc(OC(=O)c3ccc(C)c(C)c3)c2)cc1	nt	16	36	nt	-33	22
O=C1c2ccccc2C(=O)C1c1ccc(O)cc1	-14	?	59	-34	-61	59*
C/C(=N\NC(=O)c1cccs1)c1cccnc1	-22	5	18	-20	-20	nt
COc1ccccc1-c1cc(C(F)(F)F)nc(S(=O)(=O)CCCC(=O)Nc2cccnc2Cl)n1	20	-7	-75	30	77*	nt
O=C(c1cc(COc2cccc(C(F)(F)F)c2)on1)N1CCCC1	-49	-1	nt	-113	nt	70*
COc1ccc(N/N=C/c2c(C(=O)O)ccc3ccccc23)cc1	-20	0	-67	62*	nt	-58
N#Cc1cccc(-c2ccc3c(c2)[C@@H]2[C@@H](CCN2S(=O)(=O)c2ccc(F)cc2)[C@@H](CO)N3)c1	2	nt	nt	76*	nt	0
Cc1ccc(S(=O)(=O)Nc2ccc3c(c2)C(=O)N([C@H](C)CO)C[C@H](C)[C@@H](CN(C)S(=O)(=O)c2ccc(Cl)cc2)OCCCC[C@H](C)O3)cc1	18	nt	nt	95*	nt	-2
C[C@H]1CN([C@@H](C)CO)C(=O)c2cccc(NC(=O)C3CCOCC3)c2O[C@H]1CN(C)Cc1ccc(C(=O)O)cc1	-1	nt	nt	-1	nt	6
CC(=O)Oc1oc(-c2ccccc2)nc1C=Nc1ccc(N(C)C)cc1	12	6	nt	0	-1	2
c1ccc2nc(-c3ccc(-n4ccnc4)cc3)ccc2c1	-10	49*	43	-87	-40	14
SMILES	EWS-Fli block	Wnt bcat act	MITF TRPM1 HTS	PAX8 reporter	TRPM1 prom inh	esBAF inh
N#C[C@H]1[C@@H](c2ccccc2C2=CCCC2)[C@@H](CO)N1C(=O)NC1CCCC1	-4	nt	nt	nt	nt	nt
COc1ccc(/C=C/C(=O)c2cc(F)ccc2OC(=O)c2ccccc2C)cc1OC	?	nt	-50	91*	49	nt
O=C(Nc1ccc(Br)cn1)c1ccc(Cl)s1	-108	35*	44	-242	-43	60*
COc1cccc(S(=O)(=O)N[C@H]2CC[C@@H](CCNC(=O)Cc3ccncc3)O[C@H]2CO)c1	2	nt	nt	-2	nt	2
OC1CCCN(c2c3c(nc4cc(-c5cccc(F)c5)nn24)CCCC3)C1 (stereo not drawn)	-112	14	87*	-102	-86	nt
CO[C@@H]1CN(C)C(=O)c2ccc(NC(=O)Nc3ccc(Cl)cc3)cc2OC[C@H](C)N(C)C[C@H]1C	2	nt	nt	-2	nt	-1
CC(=O)c1sc2nc(-c3cccs3)ccc2c1N	nt	nt	nt	nt	-12	65*
C[C@@H]1CN([C@@H](C)CO)C(=O)c2cccc(NC(=O)Nc3ccc(C(F)(F)F)cc3)c2O[C@@H]1CN(C)C(=O)Nc1ccc(F)cc1	-1	nt	nt	nt	nt	-3
COc1ccc2c3c([nH]c2c1)[C@H](CO)N(C(=O)c1cccc(F)c1)CC31CCN(C(=O)CC2CC2)CC1	7	nt	nt	nt	nt	nt
N=c1n(CC(=O)O)c2ccccc2n1Cc1ccccc1Cl	nt	-2	2	0	-3	-3
Cc1c(C(=O)OCC(C)C)[nH]c2c1C(=O)CC(c1ccco1)C2 (stereo not drawn)	53*	-17	-5	68*	7	-48
Fc1ccc(CSc2nnc(-c3cccs3)o2)cc1	-90	21	70	nt	-60	nt
CC(=O)Nc1nc(C)c(-c2csc(Nc3cccc([N+](=O)[O-])c3)n2)s1	nt	nt	-46	nt	45	3
COc1ccccc1-c1nnc(NC(=O)CSc2nncn2C)s1	-8	54*	9	-57	-4	nt
CNC(=O)COc1coc(CN2CCN(C(=O)c3ccco3)CC2)cc1=O	4	35*	-2	nt	1	-2
O=C(C[C@@H]1CC[C@@H]2[C@H](COC[C@H](O)CN2Cc2cc(F)cc(F)c2)O1)NC1CCC1	1	nt	nt	4	nt	1
O=C(C[C@@H]1CC[C@H]2[C@@H](COC[C@H](O)CN2Cc2cc(F)ccc2F)O1)N[C@@H]1CCN(Cc2ccccc2)C1	5	nt	nt	10	nt	2
CCCCCOc1ccc(CSc2ncn[nH]2)cc1	nt	nt	?	nt	-85	47*
COC(=O)C1C=CC(OC2OC(COC(C)=O)C(OC(C)=O)C(OC(C)=O)C2OC(C)=O)n2c(=O)n(-c3ccccc3)c(=O)n21 (stereo not drawn)	-4	-3	-94	101*	95*	nt
CCc1nc(N)nc(N)c1-c1ccc(N(C)Cc2ccccc2)c([N+](=O)[O-])c1	56*	-7	nt	38	39	nt
C[C@@H]1CCCCO[C@@H](CN(C)C(=O)NC2CCCCC2)[C@H](C)CN([C@H](C)CO)C(=O)c2cc(NC(=O)Nc3ccc(F)cc3)ccc2O1	10	nt	nt	74*	nt	17
O=C(NC1CCCCCC1)c1c(O)c2ccccc2[nH]c1=O	nt	nt	99*	nt	-97	46*
